Screening results as filed in PubChem.
Most compounds without a hit are left out; they make up all but 3% or so of the library.
SUMO Mot1 rescue = SUMOylation pathway inhibition by Mot1-301 growth rescue | growth rescue, % at 18.8 µM | S. cerevisiae Mot1-301 growth rescue, ATP luminescence, 38.5C; percent above DMSO median, 100 means doubled | AID 2716 | hit rate 1% among 320,000;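 active means every valid replicate shows activation above 250% relative to neutral control wells; inactive means the rest, any valid replicate at or below 250%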;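 further: OY570 slx delta 5 strain wells were the positive control but not used for scaling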
CHT block = human CHT choline transport inhibition; AID 488975; Q9GZV3; hit rate 0.86% among 310,000; B-score at 10 µM; CHT-expressing cells, membrane potential dye, choline response; hits give low values;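 active means B-score over 3 SD under the library average, and starting fluorescence ratio not unusually high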;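 further: choline stimulus applied at its EC90 after an EC20 pre-addition; B-score computed on integrated fluorescence ratio after choline addition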
Target sequence (Q9GZV3 whole entry, looked up): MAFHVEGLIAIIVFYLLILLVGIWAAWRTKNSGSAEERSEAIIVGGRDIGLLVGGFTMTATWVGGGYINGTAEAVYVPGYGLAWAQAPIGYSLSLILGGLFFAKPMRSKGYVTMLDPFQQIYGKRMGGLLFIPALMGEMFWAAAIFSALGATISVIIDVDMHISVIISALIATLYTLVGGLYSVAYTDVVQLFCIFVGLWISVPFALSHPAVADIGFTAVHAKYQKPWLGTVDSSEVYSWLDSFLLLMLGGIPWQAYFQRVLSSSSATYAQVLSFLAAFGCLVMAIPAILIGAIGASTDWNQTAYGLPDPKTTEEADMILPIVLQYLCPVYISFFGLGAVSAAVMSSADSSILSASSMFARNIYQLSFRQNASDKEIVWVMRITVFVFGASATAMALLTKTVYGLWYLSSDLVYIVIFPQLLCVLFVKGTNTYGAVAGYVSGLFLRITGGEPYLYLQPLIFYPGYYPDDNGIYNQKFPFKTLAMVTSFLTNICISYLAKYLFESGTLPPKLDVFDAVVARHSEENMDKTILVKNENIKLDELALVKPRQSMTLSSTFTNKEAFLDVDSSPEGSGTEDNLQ
CHT allo act = allosterically activates the human high affinity choline transporter; Q9GZV3; B-score at 10 µM; hit rate 0.49% among 310,000; CHT-expressing cells, membrane potential dye, choline EC20; hits give high values; LV-AA mutant CHT in HEK293 cells;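 active means initial fluorescence not abnormally high and integrated response B-score, plate-corrected, over 3 SD above library mean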
NLRP3 yeast inh = NALP3 inhibition in yeast. Yeast reconstituted NLRP3/ASC/caspase-1, beta-gal luminescence, 24 h. hit rate 0.39% among 330,000. inhibition, % at 10 µM;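 active means inhibition of 50% or more; inactive means inhibition below 50%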;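 further: plate controls were induced DMSO wells for no effect and uninduced yeast grown without galactose for full effect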
Bfl-1 A1 inh = inhibitors of the anti-apoptotic protein A1, read as caspase activation; hit rate 0.066% among 330,000; caspase activation, % (no concentration beside the values); AID 2462; MEF A1-2A-BIM cells, Caspase-Glo 3/7 luminescence, 3 h; percent of clofoctol response, vehicle zero;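 active means over half of replicate activation scores above 10%, or exactly half above 10 with the replicate mean above 10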
NALP1 inh = NALP1 inhibition. hit rate 0.61% among 280,000. inhibition, % at 10 µM. AID 2071. S. cerevisiae NALP1/ASC/caspase-1 growth, X-gal OD620, 72 h; in the data active means inhibition mostly above about 24%, no sharp cut-off; inactive means mostly below about 32%
NALP3 confirm = NALP3 inhibition confirmation in yeast | shares compounds with NLRP3 yeast inh | yeast expressing human NALP3, luminescence | inhibition, % at 10 µM | hit rate 81% among 1,300 | AID 435006; in the data active means inhibition above about 48%
Casp1-ASC yeast = counter-screen for NALP3 inhibitors: yeast caspase-1-ASC; shares compounds with NLRP3 yeast inh; yeast expressing Caspase-1-ASC, luminescence counter screen; inhibition, % at 10 µM; hit rate 66% among 1,000; AID 488784
NALP3 retest = yeast NALP3 inhibition, confirmed on retest; shares compounds with NLRP3 yeast inh; yeast expressing human NALP3, luminescence read-out; inhibition, % at 10 µM; hit rate 53% among 1,000
Active calls of the source: *; i = inactive; . = not tested or not shown; ! = a repeat was not active. Unless noted, no stated cut-off is given here; in the data, active means inhibition above about 50%; inactive means the rest.

SMILES	SUMO Mot1 rescue	CHT block	CHT allo act	NLRP3 yeast inh	Bfl-1 A1 inh	NALP1 inh	NALP3 confirm	Casp1-ASC yeast	NALP3 retest
CCc1ccc(C(=O)NNc2ccc(C)c(Cl)c2)cc1	57.3	i	i	53.2*	0.0	9.1	53.2*	46.4	29.1
COc1ccc2[nH]c3c(=O)n(CCN4CCOCC4)cnc3c2c1	-1.5	i	i	-8.0	-0.8	7.0	.	.	.
CCCCCCCCCCCCCCCCn1cc[n+](C)c1	114.8	i	i	61.3*	-0.4	93.6*!	71.6*	.	.
CN(C)c1ccc(N=Nc2cccc3ccoc23)cc1	494.2	i	i	59.6*	-7.8	8.8	67.7*	45.0	40.6
CCCCN(CCCNC(=O)CN1C(=O)COc2ccc(S(=O)(=O)N3CCC(C)CC3)cc21)Cc1ccccc1	182.1	i	i	16.2	-0.5	22.3	.	.	.
O=C(Nc1ccc2nc3n(c(=O)c2c1)CCCCC3)c1cc([N+](=O)[O-])ccc1F	-12.5	i	i	62.7*	1.2	26.6	80.1*	69.2*	56.2*
CN1CCc2nc3ccc(Cl)cc3c(-c3ccccc3Cl)c2C1	1.8	i	i	56.8*	0.5	41.3	57.5*	42.4	41.1
CC(C)c1ccc(NC(=O)C(c2ccc3c(c2)OCO3)N2CCCCC2)cc1 (centres undefined)	-11.6	i	i	30.9	1.3	5.7	.	.	.
O=C(C1CCCN(Cc2ccccc2)C1)N1CCCCC1 (centres undefined)	19.7	i	i	18.9	0.0	18.4	.	.	.
CN(C)c1ccc(/C=C/c2ccc3ccccc3[n+]2C)cc1	-1.3	i	i	52.1*	-1.1	60.3*	32.8	.	.
O=C(Nc1cc2ccccc2oc1=O)c1ccccc1	-10.3	i	i	60.0*	1.0	11.3	72.5*	51.2*	52.8*
O=C(Nc1ccc2c(c1)OCCO2)c1cccc(Cl)c1	3.7	i	i	52.9*	-8.4	17.2	70.3*	45.8	41.6
CC(C)(C)[C@H]1C=C(C(=O)Nc2ccccc2)O[C@@H](OCc2ccc(CO)cc2)C1	1.1	i	i	53.2*	-0.1	12.4	58.7*	61.4*	52.9*
CCC(=O)Oc1ccc(C(=O)Nc2ccc([N+](=O)[O-])cc2)cc1	-12.4	i	i	19.5	-3.5	-32.6	.	.	.
CCC(=O)N1CCN(CCN=CC2=C(O)CC(c3cccs3)CC2=O)CC1 (centres undefined)	20.7	i	i	55.7*	-0.7	-3.9	55.9*	44.9	44.6
CCc1ccc(C(=O)NNc2cc(Cl)ccc2Cl)cc1	59.9	i	i	64.6*	-0.2	6.3	66.3*	61.0*	59.7*
O=C(N/N=C/c1ccsc1)c1cc2ccccc2o1	20.4	i	i	72.2*	-1.6	8.6	86.8*	70.8*	75.0*
COc1ccccc1N1CCN(C(=O)c2ccc3c(=O)n4c(nc3c2)CCCCC4)CC1	-22.0	.	.	-1.8	1.5	.	.	.	.
CC(C)C[C@@H](CO)N1CCN(Cc2cccc(C#N)c2)CCC1=O	-9.9	i	i	26.4	0.5	6.2	.	.	.
Cc1ccc(NC(=O)Cc2csc(-c3ccccc3)n2)cc1F	-18.8	i	i	62.4*	-0.5	26.5	38.2	53.5*	60.2*
CC(C)(C)c1ccc(C(=O)N/N=C/c2ccccn2)cc1	147.9	i	i	14.7	-0.9	-22.3	.	.	.
O=C(CCNC(=O)c1ccc([N+](=O)[O-])cc1)NCc1ccccc1	.	.	.	18.1	.	.	.	.	.
CN(Cc1ccccc1)C(=O)c1ccc(NC(=O)C2CCN(C(=O)OC(C)(C)C)CC2)cc1	20.5	.	.	6.3	-0.3	.	.	.	.
Brc1ccc(-n2cnc(-c3ccccc3)c2)cc1	31.3	i	i	51.7*	-5.4	7.2	77.3*	35.8	51.2*
Cc1ccc(O)c(N=Nc2nccs2)c1	-3.8	.	.	89.8*	-1.1	.	90.6*	98.7*	95.6*
SMILES	SUMO Mot1 rescue	CHT block	CHT allo act	NLRP3 yeast inh	Bfl-1 A1 inh	NALP1 inh	NALP3 confirm	Casp1-ASC yeast	NALP3 retest
CCOc1cc(CNCc2cccnc2)ccc1OCC(=O)NC(C)(C)C	2.5	i	i	7.1	0.2	-14.8	.	.	.
Cn1cnnc1SCC(=O)Nc1ncc([N+](=O)[O-])s1	15.6	.	.	10.7	-6.1	.	.	.	.
COc1ccc(-c2csc(NC(=O)c3ccc(C(C)(C)C)cc3)c2C(=O)O)cc1	29.5	i	i	87.0*	0.0	.	85.7*	94.5*	86.5*
Cc1sc2nc(CN3CCCC3)nc(N3CCN(S(=O)(=O)c4cccc(F)c4)CC3)c2c1C	0.0	.	.	6.6	-0.8	.	.	.	.
Nn1c(SCC(=O)Nc2ccc(N3CCOCC3)cc2)nnc1-c1ccccc1F	1.7	.	.	17.5	0.8	.	.	.	.
O=C(/C=C/c1ccccc1Cl)OCC(=O)N1CCCC1	11.3	.	.	3.6	-1.0	.	.	.	.
CCCOc1ncnc2c1[nH]c1ccccc12	-0.9	i	i	73.8*	0.4	-2.4	87.5*	81.2*	75.6*
O=C(Nc1nccs1)C1CC(=O)N(c2ccc(F)cc2)C1 (centres undefined)	23.5	i	i	0.3	0.5	0.1	.	.	.
O=C(NNC(=S)Nc1ccc(Br)cc1)c1cccnc1	14.3	i	i	52.6*	-0.1	0.5	50.4*	.	.
Cn1c(SCc2nc(-c3ccc(Br)cc3)no2)nnc1-c1ccco1	-3.1	i	i	58.1*	0.6	-0.9	70.8*	60.6*	48.8
OC(c1ccc(Cl)cc1)c1nccc2ccccc12 (centres undefined)	9.8	i	i	58.0*	-0.3	11.8	67.1*	65.5*	46.5
CSc1ccc(-c2cc(=O)c3ccccc3o2)cc1	10.5	i	i	61.5*	-0.8	35.2	63.5*	52.5*	61.8*
Cc1ccc(C(=O)Cn2cnc3ccccc3c2=O)cc1	-10.7	i	i	52.4*	-0.3	0.1	63.8*	33.5	46.2
CSc1ccc2c(c1)N(CCC1CCCCN1C)c1ccccc1S2 (centres undefined)	-3.4	i	i	52.1*	-0.3	50.1*	60.1*	51.9*	32.8
Cc1cc(C)c(CN2CCC(n3nccc3NC(=O)c3ccccc3Cl)CC2)cc1C	11.0	i	i	25.6	0.8	30.0	.	.	.
Cc1ccc(NC(=O)N2CCCC(c3nc(-c4ccc(F)cc4)no3)C2)cc1 (centres undefined)	-8.3	i	i	28.1	0.2	.	.	.	.
Cc1ccccc1Nc1nnc(SCC(=O)c2c(N)n(C3CC3)c(=O)[nH]c2=O)s1	.	.	.	22.1	.	.	.	.	.
COc1ccc(OC)c(NC(=O)NNS(=O)(=O)c2ccc(C)cc2C)c1	2.5	i	i	0.5	0.2	-4.4	.	.	.
O=C(Nc1ccc2c(c1)OCCO2)c1cccc(C(=O)Nc2ccc3c(c2)OCCO3)c1	-12.9	i	i	0.1	-2.9	10.3	.	.	.
O=C(OCC(=O)N1N=C(c2ccc(Cl)cc2)CC1c1ccco1)c1cccnc1 (centres undefined)	12.1	.	.	11.9	-1.0	.	.	.	.
